# Measured values from PMC4336329 (PLoS ONE, 2015).
# Among all 310,000 compounds or so, about 14,000 (4.5%) showed an effect of 50% or more. The effect is printed as a negative number. This excerpt belongs to a sample that is enriched for strong results.
# Biological target: human ether-à-go-go-related gene (hERG) potassium channel (human, UniProt Q12809)
# Experiment: primary screen, population patch clamp on CHO cells stably expressing hERG; higher = less effect of the substance
# 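Further: peak tail current of the secondary pulse compared with the same well before compound.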
# human ether-à-go-go-related gene (hERG) potassium channel, sequence (Q12809 whole entry, looked up): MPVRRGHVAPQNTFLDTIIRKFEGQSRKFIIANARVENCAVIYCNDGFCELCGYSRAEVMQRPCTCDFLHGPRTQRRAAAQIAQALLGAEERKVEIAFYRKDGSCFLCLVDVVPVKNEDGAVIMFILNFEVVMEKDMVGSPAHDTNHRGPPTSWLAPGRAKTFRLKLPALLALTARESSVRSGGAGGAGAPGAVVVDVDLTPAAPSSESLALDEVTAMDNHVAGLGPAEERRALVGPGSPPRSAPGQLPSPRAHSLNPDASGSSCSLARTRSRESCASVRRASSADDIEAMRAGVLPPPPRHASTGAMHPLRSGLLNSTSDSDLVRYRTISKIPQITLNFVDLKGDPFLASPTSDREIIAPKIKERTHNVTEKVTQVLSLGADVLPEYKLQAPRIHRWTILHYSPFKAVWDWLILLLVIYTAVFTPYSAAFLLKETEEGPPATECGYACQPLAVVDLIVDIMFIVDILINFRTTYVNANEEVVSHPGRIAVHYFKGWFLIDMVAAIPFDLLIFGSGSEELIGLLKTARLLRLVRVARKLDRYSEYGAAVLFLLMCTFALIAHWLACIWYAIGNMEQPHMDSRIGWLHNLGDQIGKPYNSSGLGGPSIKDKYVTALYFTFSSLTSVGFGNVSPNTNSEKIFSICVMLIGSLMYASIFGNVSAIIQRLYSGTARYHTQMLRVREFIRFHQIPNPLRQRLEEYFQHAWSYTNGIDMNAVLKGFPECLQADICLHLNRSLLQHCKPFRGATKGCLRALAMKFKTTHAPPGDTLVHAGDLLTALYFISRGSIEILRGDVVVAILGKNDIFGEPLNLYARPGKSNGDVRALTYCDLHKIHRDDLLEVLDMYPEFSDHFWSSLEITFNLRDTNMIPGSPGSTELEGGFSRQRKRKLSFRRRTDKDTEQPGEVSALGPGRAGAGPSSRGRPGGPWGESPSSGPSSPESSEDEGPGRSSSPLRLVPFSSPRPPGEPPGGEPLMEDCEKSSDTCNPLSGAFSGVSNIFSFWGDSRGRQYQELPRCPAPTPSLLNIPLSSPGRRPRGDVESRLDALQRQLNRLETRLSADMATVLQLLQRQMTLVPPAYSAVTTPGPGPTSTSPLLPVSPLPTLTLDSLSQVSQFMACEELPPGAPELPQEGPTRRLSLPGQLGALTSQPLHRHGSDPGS
row,Structure (SMILES),"hERG current change (%, negative = inhibition) at 10uM"
1,Cc1c(C(=O)NCCN2CCOCC2)sc2nc(-c3ccc(F)cc3)cn12,-23.6%
2,Nc1nc(CSc2ccccn2)nc(Nc2ccccc2)n1,1.81%
3,CCC(=O)Nc1ccccc1C(=O)OCc1ccc(C(=O)c2ccccc2)cc1,-16.1%
4,O=C(O)CN1C(=O)/C(=C/c2ccccc2Br)Oc2ccccc21,4.16%
5,O=C(C1CCC(CNS(=O)(=O)c2cccc3nsnc23)CC1)N1CCN(c2ccccn2)CC1 (stereo not drawn),-53.9%
6,CS(=O)(=O)Nc1nc2n(n1)C(c1ccc(F)cc1)CC(c1ccccc1)N2 (stereo not drawn),-4.13%
7,Cc1ccc(C2=NN3C(C(=O)c4ccccc4)Oc4ccccc4C3C2)cc1 (stereo not drawn),0.487%
8,COC(=O)NCc1ccc(CNC(=O)OC)cc1,4.84%
9,Cc1cc(S(=O)(=O)NCC(C)C)ccc1OCC(=O)N1CCN(Cc2ccccc2)CC1,-35.2%
10,CN(CC(=O)Nc1c(Cl)cccc1Cl)C(=O)Cc1cccs1,2.98%
11,O=C(CNC(=O)c1sc2ccccc2c1Cl)Nc1ccccc1F,-6.72%
12,Cc1ccc(N2C(=O)C(CN3CCCCC3)C2c2ccccc2)cc1 (stereo not drawn),-62.6%
13,C[C@H]1CN(Cc2ccccc2)C(=O)[C@@H]1CC(=O)NCc1ccccc1,1.31%
14,COc1cccc(OCc2ccc(Cl)cc2)c1C#N,19.6%
15,CC(=O)c1cccc(OCC(O)CN2CCN(C(=O)c3ccco3)CC2)c1 (stereo not drawn),-2.19%
16,N=C1/C(=C\c2coc3ccccc3c2=O)C(=O)N=C2SC=CN12,15.3%
17,COc1ccc(-n2nc3c(c2NC(=O)CCCCl)CSC3)cc1,-1.78%
18,CCc1nc(N2CCN(C(=O)c3ccco3)CC2)c2oc3ccccc3c2n1.Cl,-64.8%
19,O=C(Nc1ccccc1)N1CCN(Cc2ccc3c(c2)OCO3)CC1,-26.1%
20,C/C(=N\NC(=O)c1csc(C)c1C)c1ccc(Cl)s1,-0.674%
21,CC1CCCCN1C(=O)c1cccc(NC2=C(Cl)C(=O)N(Cc3ccccc3)C2=O)c1 (stereo not drawn),-15.8%
22,COc1ccc(N2CCN(C(=O)c3cc(=O)[nH]c4ccccc34)CC2)cc1,-0.412%
23,CS(=O)(=O)c1ccccc1C(=O)Nc1cc(Cl)ccc1-n1cncn1,13.4%
24,Cc1ccc(C)c(N2CCN(c3nc4ccccc4c(=O)n3Cc3ccccc3)CC2)c1,14.1%

row,Structure (SMILES),"hERG current change (%, negative = inhibition) at 10uM"
1,CCC1Nc2ncnc(N3CCN(c4ccccn4)CC3)c2N(Cc2ccc(Cl)cc2)C1=O.O=C(O)C(F)(F)F (stereo not drawn),-73.8%
2,CCCCc1ccc(N/C(N)=N/c2nc(C)cc(C)n2)cc1,-70.1%
3,CCOC(=O)N1CCN(C(=O)c2cc(COc3cccc(C(C)=O)c3)on2)CC1,1.62%
4,O=C(Nc1ccccc1C(=O)O)c1cc(S(=O)(=O)N2CCOCC2)cs1,-66.4%
5,COc1ccccc1NS(=O)(=O)c1cc(C(=O)NCC(c2ccc(F)cc2)N2CCOCC2)ccc1C (stereo not drawn),-19.1%
6,CC(C)(C)OC(=O)N1CCC(c2c(C(=O)N3CCN(C4CCCCC4)CC3)cnn2-c2ccccc2)CC1,-54.7%
7,C=CCSc1n[nH]c(-c2cccs2)n1,14.4%
8,Cc1cccc(C(=O)O/N=C2\CCS(=O)(=O)c3sccc32)c1,1.16%
9,O=C(O)C(=O)O.O=S(=O)(c1ccc(Cl)cc1)N1CCC(N2CCOCC2)CC1,-11.5%
10,C/C(=N\Nc1nc2ccccc2[nH]1)c1ccccn1,-72.8%
11,Cc1cccc(N/N=C/c2ccc(C)s2)c1,19.7%
12,NS(=O)(=O)c1ccc(NC(=O)CN2CCCC2)cc1,3.7%
13,CCOC(=O)C1CCN(C(=O)C(C)Oc2ccc(Br)cc2)CC1 (stereo not drawn),-16.1%
14,O=C(NCCc1ccccc1)C1CCN(S(=O)(=O)c2ccc(-c3nn[nH]n3)cc2)CC1,-18.7%
15,Cc1ccc(N2C(=O)C3C4C=CC(CC4)C3C2=O)cc1Br (stereo not drawn),15.4%
16,COC(=O)Cn1c(=NC(=O)c2cc(OC)c(OC)c(OC)c2)sc2cc(OC)ccc21,1.18%
17,CC(C)(C)n1nnnc1C(c1ccc(F)cc1)N1CCC(C(N)=O)CC1.Cl (stereo not drawn),11.3%
18,CC1CN(CCOCCOc2ccccc2-c2ccccc2)CC(C)O1.O=C(O)C(=O)O (stereo not drawn),-13.5%
19,COc1ccccc1CNC(=O)c1cnccn1,0.0654%
20,CCc1ccc(-c2cc3c(=O)n(CC(=O)NCCCN4CCN(Cc5ccccc5)CC4)nc(C)n3n2)cc1,-22.7%
21,COc1cccc(-c2nc(CS(=O)(=O)CC(=O)NCCc3ccc(OC)cc3OC)c(C)o2)c1,-13%
22,O=C(CCN1C(=O)C2C3C=CC(C3)C2C1=O)N1CCN(c2ccc([N+](=O)[O-])cc2)CC1 (stereo not drawn),-81.2%
23,CC1(C)CC(=O)c2cc(C(=O)NCc3ccco3)c(=O)n(-c3ccccc3)c2C1,-19.7%
24,Cc1cc2oc(C(=O)Nc3c(C)n(C)n(-c4ccccc4)c3=O)c(C)c2cc1Cl,-72.2%

row,Structure (SMILES),"hERG current change (%, negative = inhibition) at 10uM"
1,COc1ccccc1NC(=O)N1CCN(c2ccc3nnc(-c4ccc(F)cc4)n3n2)CC1,-68.9%
2,N#Cc1c(Cl)nsc1NC(=O)c1ccccc1,8.24%
3,COc1ccccc1C1CCN(Cc2ccc(Cl)cc2Cl)CC1,11.1%
4,O=C(Nc1cccc(C(=O)O)c1)/C(=C\c1ccc2c(c1)OCO2)NC(=O)c1ccccc1Cl,3.5%
5,O=C(Nc1c(F)cc(F)cc1Br)c1cccnc1,8.61%
6,O=C(O)C1CC1(c1ccccc1)c1ccccc1 (stereo not drawn),17.7%
7,CCOc1cccc(CN2CCC(Oc3ccc(C(=O)N4CCCC4)cc3)CC2)c1,-27.4%
8,COc1cccc(NC(=O)CN2CCN(CC(=O)Nc3ccc(F)cc3)CC2)c1,-80.3%
9,COc1ccc(C(=O)CNc2ccccc2CO)cc1,22.8%
10,N#Cc1ccc(S(=O)(=O)N2CCCN(c3nc4ccc(Cl)cc4s3)CC2)cc1,-70.3%
11,CC(=NCC1CCCO1)c1c(O)n(C2CCCCC2)c(=O)[nH]c1=O (stereo not drawn),-9.77%
12,CCOc1ccc2nc(N(CCN(C)C)C(=O)c3cc4ccccc4cc3OC)sc2c1.Cl,1.72%
13,Cc1cccc(CN2CCCC(C(=O)N3CCCCC3)C2)c1.O=C(O)C(=O)O (stereo not drawn),15.5%
14,OCCC1CN(Cc2ccccc2-c2ccco2)CCN1C1CCCC1 (stereo not drawn),-63.8%
15,Cn1c(CSCc2ccc(F)cc2)nnc1SCC(=O)N1CCN(c2ccccc2)CC1,-70.7%
16,CCOC(=O)N1CCC(N2CCN(Cc3ccc(F)c(F)c3)C(CCO)C2)CC1 (stereo not drawn),-44.7%
17,Cc1cc(NC(=O)CCCn2cnc([N+](=O)[O-])n2)no1,1.48%
18,COc1cccc(Cn2cccc(NC(=O)Nc3cccc(C#N)c3)c2=O)c1,6.1%
19,CCOCCCNC(=S)Nc1ccc2nc(N3CCCC3)cc(C)c2c1,-73.3%
20,OCCC1CN(Cc2cccc(O)c2)CCN1CCc1ccccc1 (stereo not drawn),-24.4%
21,Cc1sc2nc(CN3CCOCC3)nc(N3CCN(S(=O)(=O)c4ccccc4)CC3)c2c1C,-41.6%
22,Cc1ccc(Cl)c(OCC(=O)Nc2ccccc2N2CCCCC2)c1,5.15%
23,CCn1cc(CN2CCN(Cc3ccsc3)C(CCO)C2)cn1 (stereo not drawn),-3.26%
24,CC(C)C(NC(=O)C1CCCCC1)C(=O)N1CCN(c2ccc(F)cc2)CC1 (stereo not drawn),-55.7%

row,Structure (SMILES),"hERG current change (%, negative = inhibition) at 10uM"
1,COc1ccc(CC(=O)NNc2ncnc3c2cnn3-c2ccc(C)cc2)cc1OC,10.5%
2,Cc1nc2c(C#N)cnn2c2c1CCNN2C,-1.38%
3,CC1=C(C(=O)NC2CC(C)(C)Cc3c2cnn3-c2ccc(C)cc2)OCCO1 (stereo not drawn),3.64%
4,O=C(N[C@H]1CCC(=O)N([C@H](CSc2ccccc2)Cc2ccccc2)CC1)OCc1ccccc1,-37.6%
5,Cc1ccc(-c2nc(CSc3nc4ccccc4c(=O)n3C)cs2)cc1,9.52%
6,O=C(Oc1c(-c2ccccc2)c(=O)n2c3c(cccc13)CC2)c1ccc(F)cc1,10.4%
7,CCN(CC)CCCN(C(=O)c1cccs1)c1nc(-c2ccc(OC)cc2)cs1,-83.3%
8,CC(=O)c1ccc(C(=O)N2CCCC(C(=O)c3cc(F)ccc3F)C2)s1 (stereo not drawn),2.88%
9,CCCc1nc(SCC(=O)NNC(=O)C2CCCCC2)c2ccccc2n1,-2.77%
10,O=C(CN1CCc2ccccc2C1)Nc1cc(S(=O)(=O)N2CCOCC2)ccc1N1CCCC1,0.983%
11,O=C(N/N=C/C=C/c1ccccc1)c1n[nH]c2c1CCC2,9.22%
12,Cc1nc(Cc2nnc(SCC(=O)Nc3c(C)cccc3C)o2)cs1,15.1%
13,CCCn1nnc(NC(=O)c2ccc(-c3cc(Cl)ccc3Cl)o2)n1,6.96%
14,COCCCn1c(SCC(=O)NC2CCCCC2)nnc1-c1ccncc1,19.8%
15,O=C(c1ccco1)N1CCN(CC(O)Cn2c3ccccc3c3ccccc32)CC1 (stereo not drawn),-41.9%
16,CCc1cc2c(=O)nc3n(c2s1)Cc1ccccc1/C3=C(/O)c1cccc([N+](=O)[O-])c1,-4.6%
17,Cn1c(CNc2ccc(Cl)cc2)nnc1SCCN1CCCCC1,-46.4%
18,CCOC(=O)C1CCN(CC(O)COCc2ccc3c(c2)OCO3)CC1.Cl (stereo not drawn),-46%
19,O=C(NC(=S)Nc1ccc2oc(=O)ccc2c1)c1cccc(Cl)c1,4.11%
20,COc1ccc(/C=N/N=C2/NC(=O)C(CC(=O)O)S2)cc1OCc1ccc(Cl)cc1 (stereo not drawn),-1.97%
21,Cc1ccccc1NCC(=O)N/N=C/c1c(C)c(C(=O)c2ccc(Cl)cc2)n2ccccc12,-4.11%
22,CCCCC[C@H]1CN(CCCC)C(=O)[C@@H]1CC(=O)NCc1ccccc1,-73.5%
23,Cc1ccc(SCC2=NNC(=O)C2)cc1,-3.78%
24,CCn1c(=O)cc(SCC(=O)NCCN2CCN(Cc3ccccc3)CC2)c2ccccc21,-49.4%
